Screens from PubChem.
Compounds with a hit are over-represented: about 10% of the library has one in this group of screens.
GLS inh – qHTS for Inhibitors of Glutaminase (GLS); Glutaminase kidney isoform, mitochondrial (Homo sapiens), O94925; GLS enzymatic activity, qHTS titration; Potency, µM (doses to about 45.5 µM), for inactives: at the highest dose activity change, negative = inhibition, actives largely listed as inhibitors; 410,000 tested, 0.21% active; AID 624170, 2012; note: % is set by controls: 0 for no effect and ±100 for the full control effect
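hKGA in 45 mM KH2PO4 (pH 8.2), 0.02% Tween-20 with compound, then 1mM L-Glutamine (stock as added) plus glutamate oxidase/HRP/Amplex red coupling mix. Fluorescence read initially and after 30 min at RT; signal change reflects glutamate formation.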
JMJD2A Tudor inh – qHTS Assay for Inhibitors of JMJD2A-Tudor Domain. 390,000 tested, 4.4% active. Potency, µM (titrated, usually from 114 µM), without a hit: top-dose activity change, negative = inhibition, actives largely listed as inhibitors. AID 504339, 2011. AlphaScreen JMJD2A-Tudor / H3K4me3 peptide binding; note: % is set by controls: 0 for no effect and ±100 for the full control effect; nearly all actives have a fitted effect of over 50% in size
Target sequence (O75164 whole entry, looked up, the tested form may be a part): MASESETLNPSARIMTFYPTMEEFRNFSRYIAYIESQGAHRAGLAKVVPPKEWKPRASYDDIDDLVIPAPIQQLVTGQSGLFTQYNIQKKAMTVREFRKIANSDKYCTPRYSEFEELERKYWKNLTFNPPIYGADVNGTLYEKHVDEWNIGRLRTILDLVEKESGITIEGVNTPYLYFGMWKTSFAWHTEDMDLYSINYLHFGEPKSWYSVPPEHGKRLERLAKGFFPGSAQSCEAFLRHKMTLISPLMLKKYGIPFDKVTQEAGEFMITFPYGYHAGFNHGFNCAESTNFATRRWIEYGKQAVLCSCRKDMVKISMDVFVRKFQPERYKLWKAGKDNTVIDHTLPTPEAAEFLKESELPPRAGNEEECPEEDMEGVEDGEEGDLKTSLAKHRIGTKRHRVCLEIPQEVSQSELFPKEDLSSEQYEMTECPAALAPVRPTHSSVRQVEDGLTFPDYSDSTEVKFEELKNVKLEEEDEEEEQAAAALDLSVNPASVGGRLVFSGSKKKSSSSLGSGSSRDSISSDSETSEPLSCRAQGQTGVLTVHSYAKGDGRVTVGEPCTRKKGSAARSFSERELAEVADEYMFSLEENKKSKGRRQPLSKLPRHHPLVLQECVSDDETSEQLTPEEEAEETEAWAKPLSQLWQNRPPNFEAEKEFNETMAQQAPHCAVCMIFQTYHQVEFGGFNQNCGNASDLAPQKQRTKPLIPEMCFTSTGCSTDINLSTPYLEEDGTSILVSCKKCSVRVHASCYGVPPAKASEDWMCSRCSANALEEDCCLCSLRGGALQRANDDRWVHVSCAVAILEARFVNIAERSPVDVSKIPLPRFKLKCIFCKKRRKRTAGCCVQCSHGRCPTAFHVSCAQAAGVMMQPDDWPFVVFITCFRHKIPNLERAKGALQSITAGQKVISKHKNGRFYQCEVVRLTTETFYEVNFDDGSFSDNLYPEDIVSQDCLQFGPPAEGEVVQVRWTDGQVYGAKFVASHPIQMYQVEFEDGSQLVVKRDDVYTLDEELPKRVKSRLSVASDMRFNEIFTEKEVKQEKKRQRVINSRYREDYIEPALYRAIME
HP1b chromo inh – HTS for Inhibitors of HP1-beta Chromodomain Interactions with Methylated Histone Tails; Chromobox protein homolog 1 (Homo sapiens), P83916; AlphaScreen HP1-beta / biotin-H3K9me3 peptide binding; Potency, µM (top dose mostly 114 µM), inactives show top-dose activity change, negative = inhibition, actives largely listed as inhibitors; 390,000 tested, 0.56% active; AID 540317, 2011; note: nearly all actives have a fitted effect of over 70% in size
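HP1-beta protein (50 nM final) preincubated 30 min at room temperature with biotinylated H3(1-18)K9me3 peptide (50 nM) in PBS pH 7.4, 0.01% Tween-20, then compound added for 30 min. AlphaScreen streptavidin donor/nickel chelate acceptor beads (10 ug/mL final), 30 min dark, luminescence read.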
BAZ2B inh – qHTS Assay for Inhibitors of BAZ2B | Potency, µM (doses to about 114 µM), without a hit: at the top dose activity change, negative = inhibition, most hits filed as inhibitors | 360,000 tested, 4.4% active | AlphaScreen BAZ2B-H3K14Ac peptide displacement; note: % is set by controls: 0 for no effect and ±100 for the full control effect; nearly all actives have a fitted effect of over 60% in size
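Inhibition is scored as reduced AlphaScreen emission. The BAZ2B/b-H3(5-23)K14Ac complex (50 nM each) in PBS pH 7.4, 0.01% Tween-20 meets compound (up to 110 uM) for 30 min at RT before bead addition.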
L3MBTL1 block – qHTS Assay for the Inhibitors of L3MBTL1; 230,000 tested, 0.66% active; AlphaScreen L3MBTL1–H3K9me1 peptide binding; AID 485360, 2010; Potency, µM (highest dose often 57.1 µM), for the others: top-dose activity, negative = inhibition, actives largely listed as inhibitors; Lethal(3)malignant brain tumor-like protein 1 (Homo sapiens), Q9Y468; note: % is set by controls: 0 for no effect and ±100 for the full control effect; nearly all actives have a fitted effect of over 60% in size
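First, the protein-peptide complex forms for 30 min at room temperature (L3MBTL1 50 nM, biotinylated H3K9me1 peptide 75 nM). Next, compounds are pin-transferred and incubated 30 min. Finally, AlphaScreen beads are added and read after 30 min.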
G9a inh – qHTS Assay for Inhibitors of Histone Lysine Methyltransferase G9a; Histone-lysine N-methyltransferase EHMT2 (Homo sapiens), Q96KQ7; Potency, µM (doses to about 102 µM), without a hit: top-dose activity, negative = inhibition, usual class: inhibitors; AID 504332, 2011; G9a H3K9 monomethylation, AlphaScreen, 2 h; 350,000 tested, 8.8% active; note: % is set by controls: 0 for no effect and ±100 for the full control effect; nearly all actives have a fitted effect of over 75% in size
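Step 1: enzyme (final 20 nM) with compound, 15 min RT. Step 2: substrate peptide 500 nM and SAM 20 uM, 2 h RT. Step 3: anti-H3K9me1 antibody and AlphaScreen beads, 10 min, then plate read.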
* = called active by the depositor; ? = inconclusive; · = no result given; [ ] = remark or other dose. Calls come from the whole dose curve; as a rule, active = well fitted curve in the direction sought with a large enough effect; inconclusive = small, poorly fitted or top-dose-only effect, or another doubt; inactive = no such curve, though single readings can be large; an effect the other way counts as inactive or inconclusive. Potency is the fitted concentration of half-maximal effect.

SMILES	GLS inh	JMJD2A Tudor inh	HP1b chromo inh	BAZ2B inh	L3MBTL1 block	G9a inh
O=C(Nc1cccc(C(=O)O)c1)/C(=C\C=C\c1ccccc1)NC(=O)c1ccccc1	-9%	-1%	34%	-18%	6%	?
O=C(COC(=O)/C=C/c1cccc(Cl)c1)Nc1ccc2[nH]c(=O)[nH]c2c1	19%	-10%	36%	-5%	1%	32µM*
COc1ccccc1NC(=S)NN=C(C)c1ccccn1	18%	?	?	·	·	·
Cc1ccc(Cl)cc1N1CCN(C(=O)COCc2cc(-c3ccc4c(c3)OCO4)on2)CC1	9%	-21%	18%	-5%	·	-9%[59 µM]
CCc1ccccc1N1CC(c2nnc(NC(=O)c3ccco3)s2)CC1=O (stereo not given)	-1%	-21%	6%	-20%	·	-44%[59 µM]
Cc1cc(NCCCn2ccnc2)n2ncc(-c3ccc(Cl)cc3)c2n1	19%	?	-2%	?	-2%	37%[59 µM]
O=C(c1cccc(F)c1)N1CCC(c2c[nH]c3ccccc23)(c2c[nH]c3ccccc23)CC1	4%	-22%	13%	0%	·	1%[59 µM]
O=C(O)CSc1c2c(nc3cc(C(=O)Nc4ccc(F)c(Cl)c4)ccc13)CCC2	-10%	?	-1%	79µM*	·	-33%[59 µM]
Cc1csc(NC(=O)c2nc3nccc(C)n3n2)n1	?	?	-4%	-1%	8%	50µM*
COc1ccccc1CNc1ccnc(-c2ccc(N(C)C)cc2)n1	·	·	·	·	·	1%[0.501 µM]
COc1ccc(-n2ccnc2SCC(=O)Nc2nnc(C)s2)cc1	-9%	-21%	17%[57 µM]	-1%	·	0%[59 µM]
O=C(CCn1ccc2ccccc21)Nc1ccc(N2CCOCC2)cc1	29%	-27%[57.1 µM]	-10%	-9%	-12%	50µM*
CC(C)OC(=O)Nc1ccc2nc(-c3cscn3)[nH]c2c1	3%	·	·	·	·	-50%[12.7 µM]
NC(=S)N=Nc1c(O)cc(O)c2[nH]c(=O)ccc12	?	50µM*	18µM*	·	·	·
Cc1cc(NC(=O)CS(=O)(=O)c2ccc(Cl)cc2)no1	-2%	79µM*	27%	-14%	·	-7%
CCN(CC(=O)Nc1cccc(F)c1)CC(=O)Nc1ccccc1OC	-10%	0%	25%	-2%	·	4%
CC=CCn1c(SCc2ccccc2)nc2c1c(=O)[nH]c(=O)n2C	-25%	·	·	·	·	·
COc1cccc(NC(=O)CN(C)CC(=O)Nc2ccccc2-c2ccccc2)c1	6%	22µM*	?	79µM*	-3%	14µM*
O=C(Cn1ncc2c([nH]c3ccccc32)c1=O)NCc1cccc(Cl)c1	6%	-10%	17%	-6%	·	-8%[59 µM]
O=C(O)C(Cc1ccccc1)N1C(=O)/C(=C/c2cccnc2)SC1=S (stereo not given)	0%	16µM*	-21%	-32%	8%	·
COCCCNC(=O)CCSc1ccc(Cl)cc1	7%	-7%	20%	28%	3%	21%
COCCN1CCN(Cc2ccc(C(=O)NC(C)C)cc2)C(=O)C1=O	-8%	9%	37%	-6%	·	5%[12.7 µM]
CC(=O)Nc1ccc(S(=O)(=O)NCC(=O)OCC(=O)N2CCN(c3ccccc3)CC2)cc1	19%	-21%	28%	-27%	4%	50µM*
O=C(/C=C/c1ccc([N+](=O)[O-])s1)N1CCCCC1	9%	-22%	18%	-33%	-16%	-6%
COC(=O)c1ccc(NC(=O)c2ccc3c(c2)NC(=O)C2CCCN32)cc1 (stereo not given)	·	·	·	50µM*	?	10µM*
SMILES	GLS inh	JMJD2A Tudor inh	HP1b chromo inh	BAZ2B inh	L3MBTL1 block	G9a inh
O=C(/C=C/c1ccccc1)OCCCCN=C1NS(=O)(=O)c2ccccc21	0%	28µM*	-10%	3%	9%	·
CCOc1ccc(OCCC(=O)OCC(=O)N2CCN(S(=O)(=O)c3ccc(Cl)cc3)CC2)cc1	12%	?	-20%	50µM*	·	·
CCn1c(-c2nn(C)cc2Cl)n[nH]c1=S	-11%	6.3µM*	24%	-6%	1%	10µM*
O=C(NC(=S)NCc1ccncc1)c1ccccc1	1%	-10%	22%	-4%	4%	·
CC(Sc1nnc2ccccn12)C(=O)Nc1ccc(N2CCOCC2)cc1 (stereo not given)	18%	-15%	9%[57 µM]	·	1%	·
COc1ccc(C2c3sc(=O)[nH]c3SC3C(=O)N(c4ccccc4)C(=O)C32)cc1 (stereo not given)	29%	?	-15%	?	-10%	8.9µM*
Cc1ccc(-n2c(=O)c3ccc(C(=O)NCc4ccccc4Cl)cc3n(Cc3cccc(F)c3)c2=O)cc1	0%	-6%	32%	·	·	?
COc1ccc(NS(=O)(=O)c2cc(Br)cc3c2N(C(=O)C2CC2)CC3)cc1OC	4%	-4%	-3%	8%	·	1%[59 µM]
Cc1ccc(Nc2nnc(SC3CCOC3=O)s2)cc1 (stereo not given)	0%	-18%	29%	10%	8%	10µM*
COc1ccc(OC)c(NC(=O)c2nc(S(=O)(=O)Cc3ccccc3)ncc2Cl)c1	?	-18%	-13%[57 µM]	-35%	·	35µM*
Cc1ccccc1NC(=S)N(CCCN1CCOCC1)Cc1ccccn1	6%	3.5µM*	-6%	-3%	-3%	-10%[59 µM]
C=C(C)CSc1nc2sc3c(c2c(=O)n1-c1ccccc1)CC(C(C)C)OC3 (stereo not given)	6%	-12%	21%	-2%	·	-5%[59 µM]
O=C(CCCn1c(=O)[nH]c2ccsc2c1=O)N1CCN(c2cccc(C(F)(F)F)c2)CC1	7%	-2%	30%	-1%	·	9%[59 µM]
COc1ccccc1N1Cc2ccccc2C1	2%	50µM*	1%	56µM*	-13%	10µM*
Cc1ccc(S(=O)(=O)N2CCC(C(=O)NCCCn3ccnc3)CC2)cc1	2%	-3%	25%	-1%	·	?
CCCOc1ccc(C2c3c(-c4ccccc4O)n[nH]c3C(=O)N2CCc2ccccc2)cc1OCC (stereo not given)	-1%	-27%	15%	-2%	·	13%[59 µM]
CCN(CC)c1ccc(C2C3CCCCC3(O)CCN2C(=O)c2cccs2)cc1 (stereo not given)	29%	?	-29%	?	?	50µM*
CC(=O)c1ccc(NC(=O)C(C)Sc2n[nH]c(-c3cccnc3)n2)cc1 (stereo not given)	6%	-9%	12%	-11%	·	2%
CCn1c(COc2ccc(C)cc2)nnc1SCc1nc2ccccc2[nH]1	5%	-32%	29%	-31%	-6%	·
Oc1ccc(Nc2nc(-c3ccccc3O)nc3ccccc23)cc1	29%	?	27%	?	·	50µM*
